This is an account of results in PubChem BioAssay (NCATS).

Inconclusive results are not listed. Entries that show only a call come without a potency. Calls of active or inactive are those of the source. Calls follow the shape of the dose curve; as a rule, active = well fitted inhibition curve with a large enough effect; inconclusive = small, poorly fitted or top-dose-only effect; inactive = flat fitted curve, though single readings scatter.
Potency is read from the fitted curve at half-maximal effect.

The assay deals with Zika virus NS2B-NS3 protease (linked construct). The assay can be described thus: Confirmatory screen NINDS AMC qHTS for Zika virus inhibitors (AID 1347152). Also: nearly all actives have a fitted effect of over 70% in size. The conditions noted are these: Purified linked NS2B-NS3, AMC substrate fluorescence; series mostly up to 56.6 µM. The source says:
Assay Submitters (PI): Avindra Nath, Ph.D., National Institute of Neurological Disorders and Stroke (NINDS), Bethesda, MD Radhakrishnan Padmanabhan, Ph.D., Georgetown University (GU), Washington D.C. Zika Virus causes congenital defects, including microcephaly and is associated with Guillain-Barre syndrome, eningoencephalitis and myelitis in infected adult. […] Using a target-based approach, we hope to establish a screening paradigm to uncover novel, cell-active NS2B-NS3 protease (Zika Virus) specific inhibitors from NCATS' collection of small molecules using qHTS. […] Four assay panel was created to identify potential Zika Virus inhibitors. Namely, (1) GU unlinked NS2B-NS3 AMC tagged protease qHTS, (2) GU unlinked NS2B-NS3 Rhodamine tagged protease qHTS, (3) NINDS linked NS2B-NS3 AMC tagged protease qHTS, (4) NINDS linked NS2B-NS3 Rhodamine tagged protease qHTS. Active compounds were re-acquired and re-screened to confirm inhibition. Inhibitors were further screened against various confirmatory and counterscreens in dose response format. Early Translation Branch (ETB) National Center for Advancing Translational Sciences (NCATS), Rockville, MD National Institute of Health (NIH), Bethesda, Maryland
Materials: For the linked assay, Nath lab (NINDS) provided the purified linked NS2B-NS3 protease which is consists of hydrophilic domain of NS2B linked to the NS3 protease domain by a flexible (-[…]-) linker. Control compound aprotinin is obtained from Thermo Scientific (#78432; Waltham, Massachusetts). NS2B-NS3 AMC substrate (Bz-Nle-Lys-Arg-Arg-AMC; Nle-KRR-AMC) purchased from Bachem (#I-1995; Torrance, CA). Ac-VKTGKR-AMC purchased from Genscript or Bachem, Ac-FAAGKR-AMC purchased from Genscript, Ac-GLVKRR-AMC purchased from Genscript, Ac-LKKR-AMC purchased from Genscript. NINDS AMC linked NS2B-NS3 protease qHTS protocol: Briefly, 3 microL of Zika virus linked NS2B-NS3 protease (1 nM for linked final concentration), in assay buffer (10 mM Tris-HCl pH 8.0 with 0.01% Tween 20) was dispensed into a 1,536-well solid-bottom black plate (Greiner Bio One, Monroe, NC). Twenty-three nL of compounds (final concentration range 7.28 nM to 114 microM) or control Aprotinin (final concentration range 3.47 nM to 114 microM) were transferred via Wako Pin-tool (Wako Automation, Richmond, VA). Samples were incubated (room temperature, protected from light) for 15 minutes followed by a 1 microL AMC substrate addition of (final concentration of 10 microM; Km = 18.3 µM). Plates were then read immediately on a ViewLux High-throughput CCD imager (PerkinElmer, Waltham, MA) equipped with standard UV fluorescence optics (340(30) nm excitation, 450(20) nm emission) then incubated (room temperature, protected from light) for 15 minutes (~20% conversion). The change in fluorescence intensity over the 15-minute reaction period was normalized against no-inhibitor and no-enzyme controls and the resulting percent inhibition data were fitted to a 4-parameter Hill equation. Aprotinin was used as the intraplate control.
Regarding `S=c1[nH]c(-c2ccccc2)cn1-c1ccccc1`, the Potency entry was “inactive”.
As for `Cn1c(=O)c2[nH]c(-c3ccccc3)nc2n(C)c1=O`, the Potency was 21.5 µM (active).
Regarding `CN1CCN(c2cc3c(nn2)Oc2ccccc2N3C)CC1`, the Potency was 10.5 µM (active).
For the molecule `Oc1cc2c(cc1O)CN(C(=S)NCCc1ccc(Cl)cc1)CCC2`, the Potency result is “inactive”.
Regarding `O=C1NC(=O)/C(=C/c2ccc(-c3ccc(F)cc3O)o2)S1`, the Potency result is “inactive”.
As for `CCCCN(CC)c1nc(C)nc2c1c(C)cn2-c1c(C)cc(C)cc1C`, the Potency result was “inactive”.
With `COc1ccc(/C=C/c2nc(NCCCN(C)C)c3ccccc3n2)cc1`, the Potency result is “inactive”.
On to `O=C(NOCC1CC1)c1cc(Br)c(F)c(F)c1Nc1ccc(I)cc1Cl`, for which the Potency entry was “inactive”.
Regarding `COC(=O)C1=C(C)NC(C)=C(C(=O)OC)C1c1cccc(NC(=O)NCCCN2CCC(c3cccc(OC)c3)CC2)c1`, the Potency entry is “inactive”.
Take `COc1ccc(Br)cc1S(=O)(=O)NC(=O)/C=C/c1ccccc1Cc1ccc2ccccc2c1`: the Potency was 10.8 µM (active).
